From PubChem BioAssay AID624377 (The Scripps Research Institute Molecular Screening Center, 2012)
The campaign covered roughly 360,000 compounds. About 680 (0.19%) were called active. No stated cut-off is given here; in the data, active means inhibition above about 25%; inactive means the rest. Shown is part of a subset that was picked to be rich in actives.

target: Arf-GAP with SH3 domain, ANK repeat and PH domain-containing protein 1 (Homo sapiens) (UniProt Q9ULH1); assay: blockers of ASAP1-stimulated ARF1 GTP hydrolysis – biochemical, fluorescence polarization, primary screen (AID 624377); conditions: GDP FP detection, at 16.5 µM, stronger effect = higher value;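 further: 0% = vehicle with enzyme and substrate and 100% = no enzyme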
Sequence (Q9ULH1 325-724 limits assumed): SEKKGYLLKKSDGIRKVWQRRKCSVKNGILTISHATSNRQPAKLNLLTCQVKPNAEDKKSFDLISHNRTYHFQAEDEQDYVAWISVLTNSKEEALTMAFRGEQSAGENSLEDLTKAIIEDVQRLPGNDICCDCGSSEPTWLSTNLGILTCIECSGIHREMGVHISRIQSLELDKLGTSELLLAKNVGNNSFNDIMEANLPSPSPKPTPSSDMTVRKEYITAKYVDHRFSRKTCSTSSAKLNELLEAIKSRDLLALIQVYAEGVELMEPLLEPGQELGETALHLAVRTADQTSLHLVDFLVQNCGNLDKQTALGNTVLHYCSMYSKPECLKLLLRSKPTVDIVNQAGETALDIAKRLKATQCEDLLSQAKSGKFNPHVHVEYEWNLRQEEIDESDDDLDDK

SMILES	inhibition
COc1cccc(-c2cc(CNC(=O)[C@@H](Cc3ccccc3)NC(=O)[C@H]3O[C@@H](n4cnc(C(N)=O)n4)[C@H](O)[C@@H]3O)no2)c1	0.63% (inactive)
CCn1c2ccccc2c2cc(NC(=O)C/C(C)=N/NC(=O)c3ccccc3N)ccc21	27% (active)
CC(=O)Nc1cc(-c2ccc(N3CCN(C)CC3)cc2)cn2c(-c3ccc(F)cc3)cnc12	24.7% (active)
CCn1c2ccccc2c2cc(NC(=S)N3CCOCC3)ccc21	-2.05% (inactive)
Nc1ccn([C@@H]2O[C@H](C(=O)N[C@H]3CCCCNC3=O)[C@@H](O)[C@H]2O)c(=O)n1	-4.12% (inactive)
COC(=O)[C@]12C[C@H](CC(=O)NCc3cccc(C(F)(F)F)c3)C(=O)N(Cc3ccc4c(c3)OCO4)C1=C[C@H](COCc1ccccc1)O[C@@H]2C	2.38% (inactive)
CN(C)C(=O)c1ccc(NC(=O)c2ccccc2-c2ccccc2)cc1	6.53% (inactive)
O=S1(=O)c2c(cccc2N2CCCC2)O[C@H](COCc2ccccc2)CN1C1CC1	-12.9% (inactive)
C=CC[C@]12C[C@@]3(O[C@H](c4ccc(C(F)(F)F)cc4)N=C3C[C@H](c3ccc(OC)cc3)[C@H]1C)N(C1CCN(Cc3ccccc3)CC1)C2=O	5.12% (inactive)
COc1ccc(-c2ccc3c(n2)CCCN3S(=O)(=O)c2ccc(C)cc2)cc1	-10.4% (inactive)
COc1ccc(C(CNC(=O)c2ccc(S(=O)(=O)Nc3ccccc3C)cc2)N2CCOCC2)cc1 (centres undefined)	1.23% (inactive)
O=C(NC1=CC(=O)c2ccccc2C1=O)c1ccccc1	26.4% (active)
CC(C)(C)C(c1nc2ccccc2[nH]1)n1c(Cc2csc3ccccc23)nc2ccccc21 (centres undefined)	0.61% (inactive)
CC(=O)N(C1=C(Cl)C(=O)c2ccccc2C1=O)c1ccc(C(=O)O)cc1	29.4% (active)
CCOC(=O)Cn1c2c(n(-c3ccc(F)cc3)c1=O)C=C(c1ccccc1)[C@@H](C)C(C(=O)N(C)C1CCCCC1)=C2	-1.25% (inactive)
COc1cccc(CNC(=O)[C@H]2CCCN2C(=O)[C@H]2CCCN2C(=O)c2ccc(F)cc2)c1	-1.31% (inactive)
CCCCOCC1CN(CCCC)S(=O)(=O)c2c(Oc3ccc(F)cc3)cccc2O1 (centres undefined)	-4.17% (inactive)
CC(=O)c1cccc(-c2cnc3c(NC=O)cc(-c4ccccc4Oc4ccccc4)cn23)c1	-4.36% (inactive)
O=C1C(Cl)=C(Oc2ccccc2)C(=O)c2ccccc21	-0.42% (inactive)
COc1ccc(NC(=O)N(C)C[C@@H]2OCCCC[C@@H](C)Oc3ccc(NC(=O)NC4CCCCC4)cc3C(=O)N([C@H](C)CO)C[C@@H]2C)cc1	-0.3% (inactive)
O=C(NN=Cc1ccco1)C(=O)Nc1ccc(Cl)c([N+](=O)[O-])c1	3.05% (inactive)
CCCCCCCCN1C(=O)[C@@H](CC(=O)NCCCC)C[C@@]2(C(=O)OC)C1=C[C@H](C(C)(C)C)O[C@@H]2C	-1.77% (inactive)
Cc1ccc2nc(CN(C)C(=O)[C@@H](Cc3ccccc3)NC(=O)[C@H]3O[C@@H](n4ccc(=O)[nH]c4=O)[C@H](O)[C@@H]3O)[nH]c2c1	-16.7% (inactive)
O=S(=O)(c1cccs1)N1CCCc2nc(-c3ccc(Br)cc3)ccc21	0.45% (inactive)
COC(=O)[C@H](CC(C)C)NS(=O)(=O)c1c(F)cccc1F	0.11% (inactive)

SMILES	inhibition
CC(=O)C1=C(C)N(Cc2ccc(Cl)cc2)C(=S)NC1c1ccc(F)cc1 (centres undefined)	-0.95% (inactive)
CN1CCCc2nc(-c3ccccc3)ccc21	1.42% (inactive)
NC(=O)c1ncn([C@@H]2O[C@H](C(=O)O)[C@@H](O)[C@H]2O)n1	-8.9% (inactive)
Clc1cccc2c1C1CC2CCN1Cc1ccccc1 (centres undefined)	-8.11% (inactive)
CN1C(=O)C2CC(O)C(SC3CC4C(=O)N(C)C(=O)C4CC3O)CC2C1=O (centres undefined)	-4.75% (inactive)
Nc1c(-c2cccc(Cl)c2)cnn1-c1cccc([N+](=O)[O-])c1	3.08% (inactive)
COC(=O)Cc1nnn2c1[C@H](C)[C@@H](OC)c1cc(Br)ccc1-2	8.77% (inactive)
CCOC(=O)c1ccc(NC(=O)c2c(N)n(C)c(=O)[nH]c2=O)cc1	10.2% (inactive)
O=C(NCc1ccccc1)[C@@H]1CCCN1C(=O)[C@H]1CCCN1C(=O)c1cccc(Cl)c1	5.06% (inactive)
CCN1CCN(CCNC(=O)c2ccc3c(c2)NC(=O)/C(=C\c2ccc(OC)c(OC)c2)S3)CC1	25.9% (active)
CN(C)C(=O)c1cccc(-c2cnc3c(NC=O)cc(-c4ccc(C(=O)N5CCOCC5)cc4)cn23)c1	-9.18% (inactive)
COCCNC(=S)N(C)[C@H]1C[C@H]2c3[nH]c4ccccc4c3CCN2C[C@H]1[C@H](C)O	6.89% (inactive)
COC(=O)c1cc2c(c3c4ccccc4n(S(=O)(=O)c4cccc(C)c4)c13)C(=O)N(Cc1ccccc1)C2	-7.05% (inactive)
O=c1/c(=C/c2ccc(CNS(=O)(=O)c3ccccc3)o2)sc2n1CCN=2	26% (active)
c1ccc(-c2cc(-c3nnc4sc(-c5ccccn5)nn34)[nH]n2)cc1	28.1% (active)
O=C(NCc1ccccc1)[C@@H]1CCCN1C(=O)[C@@H](NS(=O)(=O)c1ccc(F)cc1F)C1CCCCC1	-1.92% (inactive)
COc1ccc(C(CNC(=O)c2cccc(S(=O)(=O)Nc3ccccc3Cl)c2)N2CCOCC2)cc1 (centres undefined)	26.3% (active)
C=CCNc1nc(N)c(C(=C(C#N)C#N)c2ccccc2)s1	29.1% (active)
N#Cc1ccc(OCCCN2CCC(C(O)(c3ccccc3)c3ccccc3)CC2)c(F)c1	12.3% (inactive)
CC(=O)Nc1cccc(-c2cc(NC(C)=O)c3ncc(-c4ccccc4)n3c2)c1	-3.7% (inactive)
COC(=O)C(C(=O)OC)c1ccccc1NS(=O)(=O)c1cccc2ccccc12	-1.63% (inactive)
COC(=O)[C@]12C[C@H](CC(=O)NCCc3ccccc3OC)C(=O)N(Cc3ccccc3)C1=C[C@H](C(C)C)O[C@@H]2C1CC1	-3.14% (inactive)
CC1CCN(C(=O)c2ncn3c2C(=O)N[C@@H](C)C3)CC1	1.95% (inactive)
COCc1cc(N2CCN(C(=O)OC(C)(C)C)C[C@@H]2C)ccc1N1CCN(Cc2ccccc2)[C@H](C)C1	-0.13% (inactive)
COC(=O)C1=C(C)N(Cc2cccc(C(F)(F)F)c2)C(=NCc2ccccc2)NC1c1ccccc1C(F)(F)F (centres undefined)	11.8% (inactive)

SMILES	inhibition
O=S1(=O)c2c(cccc2N2CCCCC2)O[C@H](COCc2ccccc2)CN1C1CC1	-0.37% (inactive)
COC(=O)Cc1nnn2c1[C@H](C)[C@H](c1ccccc1[N+](=O)[O-])OCC2	5.28% (inactive)
CCCCCCCCN1C(=O)[C@@H](CC(=O)NCc2ccc(C)o2)C[C@@]2(C(=O)OC)C1=C[C@H](C(C)(C)C)O[C@@H]2C	-18.4% (inactive)
CCc1ccc(C2=CC(=O)CC(C)(C)C2=O)cc1	-7.16% (inactive)
Nc1nc2c(ncn2[C@@H]2O[C@H](C(=O)N[C@@H](Cc3ccccc3)C(=O)NCc3ccccc3)[C@@H](O)[C@H]2O)c(=O)[nH]1	1.52% (inactive)
O=C(NCc1ccccc1)[C@H]1CCCN1C(=O)[C@H]1CCCN1C(=O)c1cc(F)cc(F)c1	5.35% (inactive)
CCN(CC)c1ccc2cc(C(N)=O)/c(=N\NC(=O)c3ccncc3)oc2c1	26.4% (active)
CN1CCCCC(NC(=O)C(C)(C)C)C1=O (centres undefined)	-1.72% (inactive)
Cc1ccc(C)c(CN2CCC(CNC(=O)C3CCCN(c4ncnc5c4nc4n5CCCCC4)C3)CC2)c1 (centres undefined)	-4.48% (inactive)
CC(=O)Nc1cc(-c2ccc(N3CCN(C)CC3)cc2)cn2c(-c3cccc(C(=O)N(C)C)c3)cnc12	40.6% (active)
COCCNc1nc(Nc2ccccc2Cl)c2sc(-c3ccccc3)cc2n1	13.4% (inactive)
C=CCN=C1NC(c2ccccc2)C(C(=O)OC)=C(C)N1Cc1ccc(C(F)(F)F)cc1 (centres undefined)	9.79% (inactive)
Cc1ccc2nc(SCC(=O)N3CC(C)OC(C)C3)nc(=O)n2c1 (centres undefined)	40.7% (active)
COc1ccc(S(=O)(=O)Nc2ccc3c(c2)C(=O)N([C@H](C)CO)C[C@H](C)[C@@H](CN(C)C)OCCCC[C@H](C)O3)cc1	-2.07% (inactive)
CC(C)C[C@H](NC(=O)CC1CCCC1)C(=O)N1CCC[C@H]1C(=O)NCc1ccccc1	-6.9% (inactive)
O=C(O)Cn1cnc2c(NCc3ccccc3)ncnc21	-0.64% (inactive)
COc1ccc(C2=CN(Cc3ccccc3)C(c3ccc(OC)cc3)CC2=O)cc1 (centres undefined)	12.3% (inactive)
CC(=O)c1ccc(S(=O)(=O)NCC2CCN(C(=O)C(=O)c3cccs3)CC2)cc1	-0.29% (inactive)
COc1cccc(CC(=O)N2CCN(C(=O)C(=O)c3cccc(C(F)(F)F)c3)CC2)c1	3.01% (inactive)
CCCCNc1cccc2c1S(=O)(=O)N[C@@H](C)CO2	5.97% (inactive)
Cc1ccc2nc(-c3ccc(CN4CCC(n5cc(-c6ccccc6)[nH]c5=O)CC4)cc3)c(-c3ccccc3)nc2c1	9.24% (inactive)
Cc1cc(N2CCN(C(=O)OC(C)(C)C)C[C@H]2C)ccc1N1CCN(Cc2ccccc2)[C@H](C)C1	0.89% (inactive)
COC(=O)c1sc(N2CCN(Cc3ccccc3)CC2)nc1N	6.27% (inactive)
CCn1c2ccccc2c2cc(NC(=O)COC(=O)c3cc(S(=O)(=O)N4CCCCC4)ccc3Cl)ccc21	0.3% (inactive)
